Only some compounds are listed: those with a hit (about 3.9% of all), similar ones and a draw of the others.
GDH-TPI counter = GDH-TPI coupling enzyme inhibitors, primary screen, artefact control for M. tuberculosis FBA inhibitor project, biochemical, absorbance, full deck; inhibition, % at 4.8 µM; AID 588335, 2011; hit rate 1.2% among 360,000; GDH-TPI coupled enzyme counterscreen, NADH absorbance;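 also: 0% = DMSO wells and 100% = wells lacking the enzyme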
FBA Mtb inh = Mtb FBA enzyme inhibitors, primary screen, biochemical, fluorescence, strain H37Rv. Fructose-bisphosphate aldolase (Mycobacterium tuberculosis (strain ATCC 25618 / H37Rv)), …. purified M. tuberculosis FBA, fluorescence read-out. inhibition, % at 1 µM. hit rate 2.3% among 360,000; in the data active = inhibition above about 27%;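 also: 0% = vehicle and 100% = reference inhibitor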
Target sequence (P9WQA3 whole entry, looked up): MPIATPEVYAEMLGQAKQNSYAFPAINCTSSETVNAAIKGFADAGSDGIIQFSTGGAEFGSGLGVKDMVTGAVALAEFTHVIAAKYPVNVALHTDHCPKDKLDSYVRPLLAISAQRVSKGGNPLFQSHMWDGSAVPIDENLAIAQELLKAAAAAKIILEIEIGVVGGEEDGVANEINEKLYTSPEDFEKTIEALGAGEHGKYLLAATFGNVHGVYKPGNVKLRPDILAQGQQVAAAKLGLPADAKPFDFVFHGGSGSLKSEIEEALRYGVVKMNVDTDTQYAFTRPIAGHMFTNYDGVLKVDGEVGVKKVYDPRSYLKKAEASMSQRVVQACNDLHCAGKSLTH
Vc quorum ag = inducers of Vibrio cholerae quorum light production without autoinducers, primary screen, BH1578 luxS cqsA deficient, single point; V. cholerae BH1578 lux reporter, luminescence, 6 h; AID 588436, 2011; hit rate 0.16% among 350,000; activation, % at 18.7 µM; in the data active = activation mostly above about 9.7%, no sharp cut-off
CCHF vOTU inh = CCHFV vOTU protease inhibitors, primary screen, biochemical, Pep-AMC substrate, fluorescence; inhibition, % at 11.5 µM; Crimean-Congo hemorrhagic fever virus L polyprotein viral ovarian tumor (vOTU) protease …; AID 651958, 2012; hit rate 0.55% among 370,000; also: 0% = vehicle wells with enzyme and 100% = no enzyme wells
An asterisk follows results filed as active. Rule as the data show it, unless noted: active = inhibition above about 30%; inactive = the rest.

What do the screens show for `O=C1/C(=C/c2ccccc2)N=C(N2CCOCC2)N1c1cccc(Cl)c1`?
GDH-TPI counter: 32*; FBA Mtb inh: 11; Vc quorum ag: 0; CCHF vOTU inh: -8

Results for Cc1cc(OCc2nn[nH]n2)c2c(-c3ccccc3)cc(=O)oc2c1 ?
GDH-TPI counter: -10; FBA Mtb inh: 4; Vc quorum ag: inactive; CCHF vOTU inh: -3

What do the screens show for `CCOC(=O)c1c(C)[nH]c(C(=O)N/N=C/c2ccc(OC)c(OC)c2)c1C`?
GDH-TPI counter: 43*; FBA Mtb inh: -3; Vc quorum ag: 0; CCHF vOTU inh: 13

Results for N#CC(c1ccc(O)cc1)N1CCN(C(C#N)c2ccc(O)cc2)CC1 (centres undefined) ?
GDH-TPI counter: 82*; FBA Mtb inh: -1; Vc quorum ag: inactive; CCHF vOTU inh: 6

What do the screens show for `CC(=O)Nc1nc2nc(-c3ccccc3)cc(-c3ccccc3)n2n1`?
GDH-TPI counter: 26; FBA Mtb inh: 60*; Vc quorum ag: 4; CCHF vOTU inh: -46

Results for COc1cccc(CSc2nnc(CSc3nc4nc(C)cc(C)n4n3)s2)c1 ?
GDH-TPI counter: 11; FBA Mtb inh: 2; Vc quorum ag: inactive; CCHF vOTU inh: -12

Results for CCCOc1ccc(/C=C/c2c([N+](=O)[O-])c(=O)n(C)c(=O)n2C)cc1 ?
GDH-TPI counter: 39*; FBA Mtb inh: -1; Vc quorum ag: inactive; CCHF vOTU inh: -2

Results for N=c1c(C(=O)NCc2ccc3c(c2)OCO3)cc2c(=O)n3ccccc3nc2n1CC1CCCO1 (centres undefined) ?
GDH-TPI counter: 4; FBA Mtb inh: 16; Vc quorum ag: -1; CCHF vOTU inh: -5

What do the screens show for `COc1ccc(C(=O)NCCS(=O)(=O)N2CCc3ccccc3C2)c(OC)c1`?
GDH-TPI counter: 5; FBA Mtb inh: -1; Vc quorum ag: inactive; CCHF vOTU inh: -14

What do the screens show for `CCOc1ccccc1-n1c(CN2CCN(C(=O)c3ccco3)CC2)nc2ccccc2c1=O`?
GDH-TPI counter: 0; FBA Mtb inh: 3; Vc quorum ag: 0; CCHF vOTU inh: -10

How did CCN1CCN(CCCNC(=O)c2cc3cc4ccc(OC)cc4nc3o2)CC1 do in these assays?
GDH-TPI counter: 25; FBA Mtb inh: active

How did Cc1cccc(NC(=O)c2ccc(S(=O)(=O)N3CCCCC3C)cc2)n1 (centres undefined) do in these assays?
GDH-TPI counter: 4; FBA Mtb inh: 1; Vc quorum ag: 0; CCHF vOTU inh: 12

Results for Cc1ccc(C(=O)NCC(c2ccc(F)cc2)N2CCOCC2)cc1 (centres undefined) ?
GDH-TPI counter: -14; FBA Mtb inh: -2; Vc quorum ag: 0; CCHF vOTU inh: -14

Results for O=C(NCc1cccs1)C(=O)c1cn(CC(=O)N2CCOCC2)c2ccccc12 ?
GDH-TPI counter: 16; FBA Mtb inh: -2; Vc quorum ag: 1; CCHF vOTU inh: -12

What do the screens show for `Fc1ccccc1N1CC(c2ccccc2)C(c2cccs2)=N1` (centres undefined)?
GDH-TPI counter: -3; FBA Mtb inh: 161*; Vc quorum ag: -3; CCHF vOTU inh: -64

How did COC(=O)[C@@H]1C[C@@H](C(=O)O)[C@H](C)C1(C)C do in these assays?
GDH-TPI counter: 2; FBA Mtb inh: 1; Vc quorum ag: 3; CCHF vOTU inh: 20

What do the screens show for `COc1cc(/C=N/NC(=O)c2cc3ccccc3[nH]2)ccc1O`?
GDH-TPI counter: 41*; FBA Mtb inh: -1; Vc quorum ag: inactive; CCHF vOTU inh: 4

Results for COc1ccc(/C=C\c2nc(O)c([N+](=O)[O-])c(=O)[nH]2)cc1O ?
GDH-TPI counter: 26; FBA Mtb inh: -9; Vc quorum ag: -1; CCHF vOTU inh: 5

What do the screens show for `CN(C)c1ccc(C(=O)C=Cc2ccc([N+](=O)[O-])cc2)cc1`?
GDH-TPI counter: -4; FBA Mtb inh: -2; Vc quorum ag: 0; CCHF vOTU inh: 17

How did Cc1nnc(C)n1/N=C/c1ccc(-c2ccccc2Cl)o1 do in these assays?
GDH-TPI counter: 46*; FBA Mtb inh: 1; Vc quorum ag: 0; CCHF vOTU inh: 17
